From PubChem BioAssay AID651768 (National Center for Advancing Translational Sciences (NCATS), 2012)
Out of some 360,000 compounds screened, about 1,700 (0.47%) were called active. Where a call stands in place of a potency, no number is given. About 2% were inconclusive and are not listed. The full list was thinned out, with actives kept by preference. A number with no mark means an inactive call. Calls come from the whole dose curve; as a rule, active = well fitted inhibition curve with a large enough effect; inconclusive = small, poorly fitted or top-dose-only effect; inactive = no such curve, though single readings can be large or run the other way.

Molecular target: Bifunctional 3'-5' exonuclease/ATP-dependent helicase WRN (Homo sapiens) (UniProt Q14191)
Test: qHTS for Inhibitors of WRN Helicase; note: nearly all actives have a fitted effect of over 55% in size
Details: WRN helicase unwinding, fluorescent forked duplex, kinetic; series mostly up to 114 µM
Method in brief: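 WRN at 20 nM final was preincubated with compound for 15 min at room temperature; reaction started with 100 nM forked duplex oligonucleotide carrying fluorophore and quencher plus 2 mM ATP (final). Unwinding followed kinetically by red fluorescence (ex 525/em 598 nm).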
Potency is the fitted concentration of half-maximal effect.

Bifunctional 3'-5' exonuclease/ATP-dependent helicase WRN (Homo sapiens), sequence (Q14191 whole entry, looked up): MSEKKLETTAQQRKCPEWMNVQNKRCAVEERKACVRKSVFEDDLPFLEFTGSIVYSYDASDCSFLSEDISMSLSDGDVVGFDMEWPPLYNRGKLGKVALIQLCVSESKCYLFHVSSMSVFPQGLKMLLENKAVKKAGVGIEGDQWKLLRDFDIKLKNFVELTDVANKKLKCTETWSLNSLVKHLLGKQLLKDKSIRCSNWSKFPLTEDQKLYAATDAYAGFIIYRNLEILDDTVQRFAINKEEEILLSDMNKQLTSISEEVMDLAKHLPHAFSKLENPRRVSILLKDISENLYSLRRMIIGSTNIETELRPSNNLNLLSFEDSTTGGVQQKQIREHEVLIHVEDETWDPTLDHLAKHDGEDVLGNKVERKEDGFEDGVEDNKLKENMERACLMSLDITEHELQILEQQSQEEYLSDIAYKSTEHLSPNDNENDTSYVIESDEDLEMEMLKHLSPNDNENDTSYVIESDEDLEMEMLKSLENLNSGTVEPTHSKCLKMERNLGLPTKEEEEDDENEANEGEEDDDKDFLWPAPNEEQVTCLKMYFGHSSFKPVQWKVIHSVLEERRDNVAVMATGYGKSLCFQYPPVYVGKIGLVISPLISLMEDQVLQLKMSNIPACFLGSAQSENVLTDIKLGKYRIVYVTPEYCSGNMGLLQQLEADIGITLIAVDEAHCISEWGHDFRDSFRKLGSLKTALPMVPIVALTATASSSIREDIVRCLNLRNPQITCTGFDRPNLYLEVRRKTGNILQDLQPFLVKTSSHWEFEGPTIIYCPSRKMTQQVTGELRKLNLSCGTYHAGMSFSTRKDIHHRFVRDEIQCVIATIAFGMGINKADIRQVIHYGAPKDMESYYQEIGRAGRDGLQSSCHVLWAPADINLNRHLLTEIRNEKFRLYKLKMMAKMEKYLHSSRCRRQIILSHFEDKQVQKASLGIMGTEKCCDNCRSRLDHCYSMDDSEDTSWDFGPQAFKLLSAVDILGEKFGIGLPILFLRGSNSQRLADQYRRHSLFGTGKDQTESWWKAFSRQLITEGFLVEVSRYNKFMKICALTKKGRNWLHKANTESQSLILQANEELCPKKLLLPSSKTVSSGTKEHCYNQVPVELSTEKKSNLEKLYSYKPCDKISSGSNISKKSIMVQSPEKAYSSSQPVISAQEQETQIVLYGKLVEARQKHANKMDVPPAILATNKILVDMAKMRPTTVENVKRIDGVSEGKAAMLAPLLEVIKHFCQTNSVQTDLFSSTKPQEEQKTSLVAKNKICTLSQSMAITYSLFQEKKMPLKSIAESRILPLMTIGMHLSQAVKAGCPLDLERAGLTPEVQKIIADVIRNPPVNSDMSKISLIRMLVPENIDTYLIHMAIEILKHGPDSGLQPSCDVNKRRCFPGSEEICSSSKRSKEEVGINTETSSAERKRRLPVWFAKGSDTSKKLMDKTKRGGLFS

SMILES	Potency	activity change, negative = inhibition
Cc1ccc(S(=O)(=O)NCCC(=O)NNC(=O)C2COc3ccccc3O2)cc1 (stereo not given)	inactive	–
O=C(O)C1C2C=CC(C2)C1C(=O)N1CCN(CCO)CC1 (stereo not given)	inactive	–
CCN(CC)S(=O)(=O)c1cccc(-c2n[nH]c(=S)n2/N=C/c2ccc(C(=O)OC)cc2)c1	–	-28.1% [at 57.1 µM]
CCOCCC(=O)Nc1ccc2c(c1)c(=O)n(C)n2-c1ccc2ccccc2c1	inactive	–
S=c1[nH]nc(-c2cc(-c3ccccc3)n[nH]2)n1/N=C/c1c2ccccc2cc2ccccc12	50.1 µM (active)	–
CSc1c(SCc2ccccc2)cnn(Cc2ccccc2)c1=O	inactive	–
O=C(CN1CCN(c2ccccc2F)CC1)c1ccc2c(c1)OCO2	inactive	–
O=C(CCS(=O)(=O)c1ccc(Br)cc1)NCCc1ccc(Cl)cc1	–	-8.96% [at 11.6 µM]
O=C(Nc1ccccc1Cl)/C(Cl)=C(\Cl)S(=O)c1ccccc1 (stereo not given)	2.51 µM (active)	–
Cc1ccc(CCNC(=O)CN2C(=O)CSc3ccc(S(=O)(=O)N4CCOCC4)cc32)cc1	inactive	–
C#CCOCCOCCOCCNc1nc(N2CCOCC2)nc(N2CCN(C(=O)[C@H](Cc3ccc(O)cc3)n3cc(CCO)nn3)CC2)n1	inactive	–
COc1cc(OC)c(NC(=O)C2CCCN2C(=O)OCc2ccccc2)cc1Cl (stereo not given)	inactive	–
C#CCOCCOCCOCCNc1nc(N2CCN(C(=O)CCCCCCCCCCNC(=O)[C@H]([C@@H](C)CC)n3cc(CCCCN=C(N)N)nn3)CC2)nc(N2CCN(C(=O)CCCCCCCCCCNC(=O)[C@H](CO)n3cc(CCCSC)nn3)CC2)n1	25.1 µM (active)	–
COC(=O)[C@@]12C[C@@H](CC(=O)NCc3cccc(C(F)(F)F)c3)C(=O)N(Cc3ccco3)C1=CCC(C)(C)C2	inactive	–
O=S(=O)(O)c1cc2onnc2c2ccccc12	56.2 µM (active)	–
CN(Cc1c(F)cccc1Cl)S(=O)(=O)c1cccs1	inactive	–
CSc1nnc(SCc2nc3sc(C(=O)O)c(C)c3c(=O)[nH]2)s1	35.5 µM (active)	–
COCCN1C(=O)c2oc3c(C)cc(C)cc3c(=O)c2C1c1cccc(O)c1 (stereo not given)	inactive	–
CCCNC(=O)C1(C)CCCN(Cc2cccc(C(F)(F)F)c2)C1 (stereo not given)	inactive	–
COc1cc(/C=N/NC(=O)c2cccnc2)ccc1OC(=O)c1cccc(Br)c1	inactive	–
C=CCN(N=Nc1cccc([N+](=O)[O-])c1)c1cccc([N+](=O)[O-])c1	inactive	–
CC1CN(/C=C/C(=O)C(F)(F)F)CC(C)O1 (stereo not given)	inactive	–
O=C(C1CCN(CC2CCCCC2)CC1)N1CCCC1	inactive	–

SMILES	Potency	activity change, negative = inhibition
O=C1CSC(=S)N1/N=C/c1ccc(O)c([N+](=O)[O-])c1	79.4 µM (active)	–
CN1C=CC=C/C1=C1\SC(=S)N(Cc2ccccc2)C1=O	inactive	–
Cc1c(NC(=O)COC(=O)/C=C/c2cccc(F)c2)c(=O)n(-c2ccccc2)n1C	inactive	–
Cc1ccc(C(=O)NNC(=O)OC(C)(C)C)c(Cl)c1	inactive	–
N#Cc1c(N2CCCCC2)nc(N)c2c(N)nc(SCC(=O)O)cc12	50.1 µM (active)	–
O=C1Nc2ccccc2NC(c2ccc3c(c2)OCO3)=C1N(Cc1ccc(F)cc1)C(=O)c1ccco1	inactive	–
COC(=O)CN1C(=O)N/C(=C/c2ccc(OC)c(C)c2OC)C1=O	inactive	–
Cc1cc(C(=O)OC(C)C(=O)Nc2cccc(S(=O)(=O)N3CCOCC3)c2)c(C)o1 (stereo not given)	inactive	–
COc1cc(/C=C/C(=O)OCC(=O)NC(=O)NCc2ccccc2)ccc1OCC#N	inactive	–
O=S(=O)(Nc1ccc(OC(F)(F)F)cc1)c1cccc2nonc12	inactive	–
O=C(COC(=O)CCCN1C(=O)c2cccc3cccc(c23)C1=O)NC1CCS(=O)(=O)C1 (stereo not given)	inactive	–
CC(=O)Nc1cccc(-c2cc3nc(NCc4cccnc4)n(C)c(=O)c3s2)c1	inactive	–
C#CCOCCOCCOCCNc1nc(N2CCN(C(=O)C([C@@H](C)CC)n3cc(C(N)COC(=O)C(F)(F)F)nn3)CC2)nc(N2CCN(C(=O)[C@H](CCCCN)n3cc(C(N)CC(C)C)nn3)CC2)n1 (stereo not given in full)	inactive	–
FC(F)(F)c1cccc(-c2nc3ccccc3n2C(c2ccccc2)c2nc3ccccc3[nH]2)c1 (stereo not given)	inactive	–
CN(C)NC(=O)C(NC(=O)c1ccc(N)cc1)C12CC3CC(CC(C3)C1)C2 (stereo not given)	inactive	–
c1ccc(-n2cccc2)c(N2CCCCC2)c1	inactive	–
O=C(NC1CCCCC1)C(c1cc2ccccc2o1)n1c(=O)c(-c2ccco2)nc2ccccc21 (stereo not given)	inactive	–
COc1ccc(CN2CCC(C)(Oc3cccc(F)c3)C2)c2ccccc12 (stereo not given)	inactive	–
O=C(NCCc1ccco1)c1nn(Cc2ccccc2)c(=O)c2ccccc12	inactive	–
Cc1ccccc1N/C(SCc1ccc(Cl)cc1)=C(/C#N)C(N)=O	inactive	–
CC(O)CN(Cc1ccc(Cl)cc1)CC(C)O (stereo not given)	inactive	–
O=C(c1ccc(Cl)c(S(=O)(=O)N2CCCCCC2)c1)N1CCN(c2ccc(O)cc2)CC1	inactive	–
